Screen size: about 16,000 compounds; about 2,600 (16%) were called active. About 20% were inconclusive and are not listed. These entries were drawn from the full list. Values without a mark were called inactive. Calls come from the whole dose curve; as a rule, active = well fitted curve in the direction sought with a large enough effect; inconclusive = small, poorly fitted or top-dose-only effect, or effect the other way; inactive = no such curve, though single readings can be large or run the other way.
% is set by controls: 0 for no effect and ±100 for the full control effect.

In the test the target is Cytochrome P450 2D6 (Homo sapiens) (UniProt P10635). Description: Cytochrome panel assay with activity outcomes. The note with it: recombinant CYP, pro-luciferin dealkylation, luminescence, p450-cyp2d6; series mostly up to 57.1 µM.
Chain of Cytochrome P450 2D6 (Homo sapiens) (P10635 whole entry, looked up): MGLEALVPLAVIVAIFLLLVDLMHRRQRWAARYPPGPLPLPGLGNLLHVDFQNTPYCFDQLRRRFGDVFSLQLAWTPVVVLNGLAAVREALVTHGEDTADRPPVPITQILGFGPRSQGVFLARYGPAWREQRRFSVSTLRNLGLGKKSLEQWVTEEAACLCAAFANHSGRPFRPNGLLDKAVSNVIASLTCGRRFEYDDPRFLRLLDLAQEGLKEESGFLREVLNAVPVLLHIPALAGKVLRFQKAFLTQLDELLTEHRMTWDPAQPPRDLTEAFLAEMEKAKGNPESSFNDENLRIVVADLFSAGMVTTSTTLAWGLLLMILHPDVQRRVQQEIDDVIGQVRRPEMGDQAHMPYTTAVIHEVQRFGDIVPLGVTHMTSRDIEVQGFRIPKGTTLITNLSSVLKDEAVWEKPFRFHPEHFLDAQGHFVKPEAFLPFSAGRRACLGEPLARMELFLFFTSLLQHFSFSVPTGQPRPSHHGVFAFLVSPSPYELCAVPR
On to `COc1ccc(NC(=O)N2CC[C@@]3(CCCN(C(=O)c4c(C)noc4C)C3)C2)cc1`, for which the AC50 (in general, the concentration giving half of the maximal activity seen) is “inactive”.

Regarding `N#Cc1c(-c2ccccc2)cc(-c2ccccc2)nc1SCc1nnc(-c2ccccc2)o1`, the AC50 result is “inactive”. Still for that read-out and setting: the same measure for `COC(=O)N1CCC2(CC1)CCN(c1ccccc1)CC2`: “inactive”; for `CCS(=O)(=O)N1CCC[C@H]2CN3CCc4cc(OC)ccc4[C@@H]3C[C@@H]21`: “inactive”; for `C[C@@H](O)[C@H]1C(=O)N2C(C(=O)O)=C(S[C@@H]3CN[C@H](C(=O)N(C)C)C3)[C@H](C)[C@H]12`: “inactive”.

Turning to `N#CCCn1c(=O)c(-c2ccccc2)nc2cnc(Nc3ccccc3)nc21`, the AC50 result is “inactive”. In the case of `COc1cc(C2SCCCCCCCCCCSC(c3ccc(O)c(OC)c3)SCCCCCCCCCCS2)ccc1O` (centres undefined), the activity, negative = inhibition is 6.94% [at 11.4 µM]. The same measure, in the same setting: the figure for `COC(=O)c1ccc(CCc2cc(O)ccc2O)cc1` is 7.07% [at 11.4 µM]. For `FC(F)(F)c1ccccc1-c1nc(NCc2cccnc2)c2ccccc2n1`, the AC50 is 15.8 µM (active).

Consider `CCN[C@@H]1C[C@H](C)S(=O)(=O)c2sc(S(N)(=O)=O)cc21`, for which the AC50 entry was “inactive”. Same read-out and setting: the entry for `COc1ccc(Cc2nnc(NC(=O)Cn3cnc4c3c(=O)n(C)c(=O)n4C)s2)cc1OC` is “inactive”; for `COC(=O)CN1C(=O)S/C(=C/c2ccc(N3CCCCC3)o2)C1=O` it is “inactive”. Turning to `CCc1ccc(OCC(=O)NC(=S)Nc2ccc(F)cc2)c(Br)c1`, the AC50 entry is “inactive”.

For `O=C(NNC(=O)C1CCN(S(=O)(=O)c2ccc(Cl)cc2)CC1)c1ccc(Cl)cc1`, the AC50 result is “inactive”. Still for that read-out and setting: the figure for `CCCC[C@H]1C[C@@H]1[C@@H]1N(P(=O)(c2ccccc2)c2ccccc2)C[C@@](O)(c2ccccc2)CC12CC2` is 15.8 µM (active); for `COc1ncc2nc(-c3cn(C)c4ccccc34)c(=O)n(CCC#N)c2n1` it is “inactive”. Still for that read-out and setting: the same measure for `COc1cc([C@H]2c3cc4c(cc3[C@@H](O)[C@@H]3COC(=O)[C@H]23)OCO4)cc(OC)c1OC`: “inactive”.

As for `FC(F)(F)c1cnc(/C=C/Nc2ccccc2Cl)c(Cl)c1`, the AC50 result was “inactive”. Same read-out and setting: the same measure for `CCOc1ccccc1NC(=O)C1Cc2ccccc2CN1S(C)(=O)=O` (centres undefined): “inactive”.

Consider `Cc1ccc(CS(=O)(=O)CCC(=O)NCCCN2CCCC2=O)cc1`, for which the AC50 entry was “inactive”. For `COc1ccccc1N1CCN(C[C@@H]2CN3C(=O)N(C)c4ccccc4C3=N2)CC1`, the AC50 result was “inactive”. For the compound `CCc1cc2c(nc1CC)CCN(CC/C(C)=N/O[C@@H](C)CN1CCCc3nc(C)c(C)cc31)C2`, the AC50 is 3.98 µM (active).

Regarding `O=C(/C=C\c1ccc(O)c(O)c1)O[C@@H]1C[C@](O)(C(=O)O)C[C@@H](O)[C@@H]1O`, the AC50 result is “inactive”. As for `Cc1cc(-c2cc(C)c(O)c(C(C)(C)C)c2)cc(C(C)(C)C)c1O`, the activity, negative = inhibition was -4.06% [at 11.4 µM].

Take `NC(=O)C1(NC(=O)[C@@H]2CC3(CC(c4cccc(NC(=O)c5cc([N+](=O)[O-])cc([N+](=O)[O-])c5)c4)=NO3)CN2C(=O)c2ccccc2)CC1` (some centres undefined): the AC50 was 15.8 µM (active). Take `CCCCNc1ccc(C(=O)OCCOCCOCCOCCOCCOCCOCCOCCOCCOC)cc1`: the AC50 entry is “inactive”. As to `CCNc1nnc(-c2ccncc2)s1`, the AC50 result is “inactive”. As for `CN(C)Cc1ccccc1-c1cc(NC2CC2)ncn1`, the AC50 was 0.0398 µM (active).

In the case of `C=C1C(=O)O[C@@H]2[C@H]3O[C@]3(C)CCC=C(C)CC[C@@H]12`, the AC50 entry is “inactive”.

With `NCCSSCCN`, the AC50 entry is “inactive”. As for `CC(C)Cn1c(-c2nn(C)cc2Cl)n[nH]c1=S`, the AC50 entry is “inactive”. For `Cc1ccc(S(=O)(=O)N=Nc2c(O)[nH]c3cc(O)c(C(=O)O)cc23)cc1`, the activity, negative = inhibition was 6.63% [at 11.4 µM]. Take `COc1ccc2[nH]cc(CCNc3cc(-c4ccoc4)ncn3)c2c1`: the AC50 was 12.6 µM (active). For `CCn1c(=O)c2c(O)cc(=O)oc2c2ccccc21`, the AC50 entry was “inactive”. On the same count and under the same terms, the same measure for `c1ccc(-c2nc3ccccc3o2)nc1`: “inactive”. For the compound `COc1cccc(Nc2ncc3nc(-c4ccc(F)cc4)c(=O)n(C)c3n2)c1`, the AC50 result is “inactive”. Take `O=C(NCc1ccccc1)c1sc(=S)n2c1[nH]c(=O)c1ccccc12`: the AC50 entry was “inactive”. For the compound `OC(CN1CCCCC1)CN1CCCCC1`, the AC50 result is “inactive”. As to `O=S(=O)(c1ccccc1)N1CCC[C@@]2(CCN(c3ccccc3)C2)C1`, the AC50 entry is “inactive”. On the same count and under the same terms, the entry for `Nc1nc(-c2ccccc2)cc(-c2ccccc2O)n1` is “inactive”; for `CC(C)(C)C(=O)N1CCc2cc(-c3csc(N)n3)ccc21` it is “inactive”; for `CC(C)CC(=O)O/N=C1\C(=O)N(c2ccccc2)c2ccccc21` it is “inactive”. The same measure, in the same setting: the same measure for `c1ccc2c(N3CCNCC3)nc(-c3ccc4c(c3)OCO4)nc2c1`: 3.16 µM (active); for `Cn1nnnc1SCC(=O)Nc1ccccc1[N+](=O)[O-]`: “inactive”; for `N[C@@H](Cc1cc(-c2ccc(Cl)cc2Cl)cc(CP(=O)(O)O)c1O)C(=O)O`: “inactive”.

With `CC(C)(C)c1ccc(NS(=O)(=O)c2ccc(N)cc2)cc1`, the activity, negative = inhibition was 18.9% [at 11.4 µM]. In the case of `COCCNC(=O)c1cc(-c2cccc(OC)c2)on1`, the AC50 entry was “inactive”. Take `COc1ccccc1CC(=O)O/N=C(\N)Cc1cccc2ccccc12`: the AC50 result was “inactive”. For `CCC1(C)Cc2c(sc3nnn(CC(=O)Nc4cccc5ccccc45)c(=O)c23)CO1` (centres undefined), the AC50 was 15.8 µM (active). With `Cc1nc(NC(=O)c2ccccc2)sc1-c1csc(Nc2cccc(Cl)c2)n1`, the concentration at half-maximal activity (AC50) is 10 µM (active). With `O=C(C[C@@H]1C=Cc2ccccc2N1C(=O)c1ccccc1)c1ccccc1`, the activity, negative = inhibition was -16.3% [at 11.4 µM].

On to `O=C(CSCc1cccc(Br)c1)N/N=C/c1ccc2c(c1)OCO2`, for which the AC50 is 2 µM (active). For `NC(=O)CNC(=O)[C@@H]1CC2(CC(c3ccccc3)=NO2)CN1C(=O)c1ccc(Br)cc1` (some centres undefined), the AC50 entry is “inactive”. Still for that read-out and setting: the entry for `NCCC(=O)O` is “inactive”. For the compound `CO/N=C\[C@@H](NS(=O)(=O)c1ccc(C)cc1)[C@H](C)/C=C\CC(=O)OC`, the activity, negative = inhibition was -13.5% [at 11.4 µM]. Take `COc1cccc(/C(O)=C2/C(=O)C(=O)N(Cc3cccnc3)C2c2ccco2)c1` (centres undefined): the AC50 entry is “inactive”. As to `Cc1c(N(C)CS(=O)(=O)O)c(=O)n(-c2ccccc2)n1C`, the AC50 result is “inactive”. Same read-out and setting: the entry for `COc1ccc(-n2nc(C(=O)NCC(=O)Nc3ccccn3)c3ccccc3c2=O)cc1` is “inactive”; for `Cc1ccc(Nc2c([N+](=O)[O-])ccc3c2=NC2(CCCCC2)N=3)cc1` it is 25.1 µM (active); for `CCOC(=O)c1c(CC(C)C)csc1NC=O` it is “inactive”. As for `Nc1c(-c2ccccc2)cnn1-c1cccc([N+](=O)[O-])c1`, the AC50 entry was “inactive”. On the same count and under the same terms, the same measure for `Cc1cc(C)n(-c2cc(N3CCN(S(=O)(=O)c4ccc(C)c(C)c4)CC3)ccc2[N+](=O)[O-])n1`: 0.501 µM (active); for `COc1ccc(-c2coc3cc4oc(=O)cc(C)c4cc23)cc1F`: “inactive”; for `CC(=O)N1CCC2(CCCN(c3ccccn3)C2)CC1`: “inactive”.

The record behind these values is PubChem BioAssay AID1851 (National Center for Advancing Translational Sciences (NCATS), 2009).
